Compounds without any hit were thinned out: in the full panel of roughly 83,000, 20% have a hit.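 Interpretation: 100, growth as untreated; towards 0, rising growth inhibition; 0, no net growth; 0 to -100, cell death. Compounds scoring below 10 were considered active.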 A number with no mark means an inactive call. The source made the active and inactive calls.

What all share (assay): NCI-60 one-dose screen, 48 h (100 = growth as untreated, 0 = no growth, -100 = all killed)
Holding throughout (details): 10 µM unless noted

The test system of test [1] is NCI-H23 lung.
The subject of test [2] is NCI-H226 lung.
The subject of test [3] is NCI-H322M lung.
Test [4] has as its system HOP-62 NSCLC.
The test system of test [5] is NCI-H460 lung.
In test [6] the test system is HOP-92 NSCLC.
The subject of test [7] is NCI-H522 lung.
Test [8] has as its system A549/ATCC NSCLC.
For test [9], the system named is 786-0 renal.
Test [10] concerns COLO 205 colon.

`COc1ccc2c(c1)c(-c1nn3cc(-c4cccs4)nc3s1)cn2C`: the growth in [1] was 82.5%; in test [2] it was 78.9%; in test [3] it was 55.8%; in test [4] it was 85.6%; in [5], 68.7%; in test [6] it was 44.7%. For the same molecule, the growth in [7] is 63%; in test [8] it was 81.1%; in test [9], 97.5%; in test [10], 64.5%.
In the case of `COc1ccc2sc3c(NCCO)nc4ccccc4c3c(=O)c2c1`, the growth in [1] is 96.7%; in test [2], 98.6%; in [3] it was 97.6%; in test [4], 96.2%; in [5], 107%; in [6], 96%. Further, the growth in [7] is 82.1%; in test [8] it was 98.1%; in test [9], 103%; in [10] it was 111%.
As for `c1ccc(Cc2nn3cc(-c4ccccc4)nc3s2)cc1`, the growth in [1] is 97.8%; in [2], 117%; in [3] it was 98.4%; in [4], 104%; in test [5], 102%; in test [6], 109%. Besides, the growth in test [7] is 80.1%; in [8], 91.3%; in [9] it was 86.3%; in test [10] it was 118%.
Turning to `Cc1ccc(/C=C2\Oc3ccc(O)c(O)c3C2=O)cc1`, the growth in test [1] was 36.6%; in test [2], 62.2%; in [3], 58%; in test [4], 44.8%; in test [5] it was 43.4%; in [6], 35.9%. Also, the growth in [7] was 13.6%; in test [8] it was 73.1%; in test [9], 52.5%; in test [10], 107%.
For the molecule `c1ccc(OCc2nnc(-c3ccc(Oc4ccccc4)cc3)o2)cc1`, the growth in test [1] is 94.2%; in [2], 93.7%; in test [3] it was 106%; in test [4] it was 86.4%; in test [5] it was 104%; in [6], 84.6%. Moreover, the growth in test [7] was 86.8%; in test [8], 96%; in test [9] it was 99.1%; in test [10], 104%.
Take `CCCCC1CCCC12NC(=O)NC2=O` (stereo not given): the growth in test [1] was 99.3%; in test [2], 88.5%; in test [3], 98.3%; in [4] it was 99.3%; in test [5], 117%; in [6], 93.6%. The growth was 106% in test [7], 117% in test [8], 105% in test [9] and 120% in test [10].
As for `Cc1nc2ccccc2c(/C=C/c2ccc(Cl)cc2)c1C(=O)/C=C/c1ccc(C(F)(F)F)cc1`, the growth was -33.4% (active) in [1]; -54.7% (active) in test [2]; -43.3% (active) in test [3]; -62.8% (active) in test [4]; -75.3% (active) in [5]; -82.1% (active) in [6]. The growth in [7] was -14.3% (active); in [8], 10.5%; in test [9] it was -85% (active); in test [10], -44.2% (active).
Turning to `COc1ccc(CN2c3ccccc3CCc3ccccc32)cc1F`, the growth was 38.7% in test [1]; 52.9% in [2]; 57.6% in [3]; 36.8% in test [4]; 6.64% (active) in test [5]; 36.4% in test [6]. Also, the growth was -36% (active) in [7], 21.2% in test [8], 33.9% in [9] and -13.9% (active) in test [10].
On to `O=C(Cc1ccc2c(c1)OCCO2)Nc1nc2ccc(F)cc2s1`, for which the growth is 87.1% in test [1]; 104% in test [2]; 105% in test [3]; 93.4% in [4]; 103% in test [5]; 109% in [6]. Further, the growth in test [7] was 87.2%; in test [8], 102%; in [9] it was 104%; in test [10] it was 124%.
Regarding `CC(=O)CC(c1cccs1)c1c(-c2ccccc2)[nH]c2ccccc12` (stereo not given), the growth in test [1] is 66%; in [2], 84.3%; in test [3], 91.4%; in [4] it was 89.5%; in [5] it was 98.4%; in test [6], 72.6%. In addition, the growth is 80.6% in [7], 91.3% in [8], 98.9% in [9] and 107% in test [10].
Take `Cc1[nH]c(C(=O)Nc2ccc(C(=O)N3CCNCC3)cc2OC(C)C)c(Cl)c1Cl`: the growth in test [1] was 90.7%; in [2], 97.2%; in [3] it was 86.1%; in test [4] it was 88.7%; in [5], 2.04% (active); in [6] it was 43.5%. Further, the growth was 94% in test [7], 70.2% in test [8], 77.6% in test [9] and -47% (active) in test [10].
As to `N#Cc1c(-c2ccc(Cl)cc2)nc(NCCO)[nH]c1=O`, the growth in test [1] is 94.3%; in test [2], 101%; in test [3] it was 94.4%; in test [4], 88.6%; in test [5] it was 114%; in test [6] it was 92.3%. For the same molecule, the growth in test [7] was 95.9%; in test [8] it was 93.9%; in [9] it was 101%; in [10], 106%.
As for `CC(=O)OC[C@H]1OC(Sc2sc(C(=O)c3ccc(Br)cc3)c(N)c2-c2nc3ccccc3s2)[C@H](OC(C)=O)[C@@H](OC(C)=O)[C@H]1OC(C)=O` (stereo not given in full), the growth in test [1] was 88.4%; in [2] it was 65.6%; in [3], 91.8%; in test [4] it was 91.1%; in [5], 107%; in test [6] it was 98.3%. The growth is 94.1% in test [7], 92.2% in test [8], 94.4% in test [9] and 108% in test [10].
For the molecule `CCOC(=O)c1c(C)nc2c(c1N)CC(=O)N2Cc1ccc(F)cc1`, the growth is 99.8% in [1]; 90.8% in [2]; 107% in test [3]; 82.1% in test [4]; 99.7% in test [5]; 71.5% in test [6]. Moreover, the growth in [7] is 63.7%; in test [8], 90.8%; in test [9], 98.3%; in test [10], 103%.
Turning to `COc1ccc(C(Cc2ccccc2)NCCN2CCOCC2)cc1` (stereo not given), the growth in [1] is 100%; in test [2] it was 109%; in test [3] it was 95.7%; in test [4], 93.1%; in test [5], 107%; in test [6], 106%. Besides, the growth in test [7] was 71.1%; in test [8], 97.8%; in [9], 89.4%; in test [10], 96.1%.
Regarding `Nc1nc(Cl)cc(=O)n1Cc1ccccc1`, the growth in [1] is 88.1%; in [2] it was 87.6%; in test [3], 89.6%; in test [4], 97.8%; in [5], 105%; in test [6], 88.3%. Also, the growth is 86.7% in test [7], 94.6% in test [8], 101% in test [9] and 114% in test [10].
With `OC(COc1ccccc1Cl)CN1CCN(c2cccc(Cl)c2)CC1` (stereo not given), the growth in test [1] is 100%; in [2] it was 96.5%; in [3] it was 108%; in test [4] it was 119%; in test [5] it was 121%; in test [6], 79.2%. Besides, the growth in test [7] is 88.5%; in [8], 101%; in test [9] it was 98.3%; in test [10], 101%.
Take `O=c1c2cc(F)ccc2sc2c(N3CCNCC3)nc3ccc(F)cc3c12`: the growth is 61.3% in test [1]; 83.8% in test [2]; 55.4% in [3]; 57.5% in [4]; -88.4% (active) in [5]; 7.38% (active) in test [6]. For the same molecule, the growth was 8.28% (active) in [7], 13.2% in test [8], 60.5% in [9] and -51.9% (active) in [10].
As for `CCOc1cccc(NC2=C(Br)C(=O)C(C)=C(C)C2=O)c1`, the growth in [1] was 67.5%; in test [2] it was 72%; in test [3], 96.2%; in test [4], 83.6%; in [5], 100%; in test [6], -8.14% (active). For the same molecule, the growth was 80.5% in [7], 103% in test [8], 104% in test [9] and 123% in test [10].
In the case of `COc1ccc(/C=C/c2c(C(=O)/C=C/c3ccc(C(F)(F)F)cc3)c(C)nc3ccccc23)cc1`, the growth is -23% (active) in test [1]; -38.3% (active) in [2]; 6.19% (active) in test [3]; -1.82% (active) in test [4]; -58.9% (active) in [5]; -64.3% (active) in [6]. In addition, the growth in [7] was -0.88% (active); in [8] it was 65.4%; in [9] it was -72.5% (active); in test [10] it was -28.4% (active).
`O=c1[nH][n+](-c2ccc(Br)cc2)no1`: the growth in test [1] is 88.8%; in test [2], 72.5%; in [3], 72.2%; in test [4], 75.5%; in [5] it was 28.3%; in test [6], 84.1%. Also, the growth in [7] was 49.3%; in test [8], 48.1%; in test [9], 59%; in [10] it was 56.2%.
Take `COc1ccc(-c2cc(-c3cc(OC)c(OC)c(OC)c3)nc(N3CCOCC3)c2C#N)cc1`: the growth in test [1] was 23.4%; in test [2], 83.8%; in [3] it was 93.6%; in test [4], 88.8%; in test [5], 73.8%; in test [6] it was 58.4%. Besides, the growth is 59.9% in test [7], 60% in [8], 61.3% in [9] and 57.7% in test [10].
For `COc1cc2cc(Oc3ccc(NC(=O)Nc4cccc(C(F)(F)F)c4)cc3)c(C)nc2cc1OCCN1CCOCC1`, the growth in test [1] is 15.4%; in test [2], 57%; in test [3] it was 80.4%; in test [4], 50.8%; in test [5], 16.4%; in test [6] it was 33.9%. Moreover, the growth in test [7] is 29.3%; in test [8], 15.8%; in test [9] it was 67.3%; in [10] it was 35.5%.
Take `CN(C)c1ccc2nc3ccc(=[N+](C)C)c([N+](=O)[O-])c-3sc2c1`: the growth in [1] is 9.52% (active); in test [2] it was 73.2%; in [3] it was 42.2%; in test [4], 64.2%; in test [5] it was 25.3%; in test [6], 38.7%. Further, the growth in test [7] is 16.3%; in test [8], 26.3%; in test [9] it was 31.9%; in [10] it was 20.3%.
Take `O=C(/C=C/c1sc(Cl)nc1Cl)c1ccc(Br)cc1`: the growth in [1] is 85.8%; in test [2] it was 81.6%; in test [3] it was 100%; in [4], 97.3%; in [5] it was 103%; in [6], 90.2%. In addition, the growth in test [7] was 86.6%; in [8], 96.1%; in test [9], 92.2%; in test [10] it was 78.8%.
For `COc1ccc(CN2c3ccccc3Sc3ccccc32)c(F)c1`, the growth in test [1] is 50.5%; in test [2] it was 56.1%; in test [3], 44.7%; in [4] it was 26.6%; in [5], 11%; in test [6], 33.2%. Besides, the growth was -12% (active) in test [7], 34.1% in [8], 42.2% in test [9] and 11.7% in test [10].
As for `[O-][n+]1c2ccccc2[n+]([O-])c2c3ccccc3[nH]c21`, the growth was 71.5% in [1]; -0.987% (active) in [2]; 66.9% in test [3]; 26.2% in [4]; 5.29% (active) in test [5]; 66.5% in test [6]. The growth was 57.5% in test [7], 30.6% in [8], 71% in test [9] and 69.8% in test [10].
